The results in this text go back to PubChem BioAssay (NCATS).

Assay [1] is described as follows: qHTS Assay for Identification of Small Molecule Inducers of Hypoxia Response (AID 2120; active means well fitted curve in the direction sought with a large enough effect in the signal ratio, with a control signal flat, not every such curve was filed as active; the % refers to the signal ratio). Summed up: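 HRE-bla ME-180 cells in Opti-MEM with 0.5% dialyzed FBS, pre-plated 4-5 h, then compound titration for 17 h at 37 degrees Celsius. CCF4 loaded 2.5 h at room temperature; 460/530 nm ratio gave %Activity and AC50 for induction.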
Assay [2] concerns the target Endonuclease 4 (Escherichia coli (strain K12)) (UniProt P0A6C1). The assay is described as follows: Counterscreen for APE1 Inhibitors: qHTS Assay for Inhibitors of Endonuclease IV (AID 2565). Summed up:
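E. coli EndoIV at 2 nM final, preincubated 15 min at room temperature with compound, then 50 nM TAMRA/BHQ-2 THF abasic-site duplex added. Buffer: 50 mM Tris-HCl pH 7.5, 50 mM NaCl, 2 mM MgCl2, 1 mM DTT, 0.01% Tween-20. Kinetic fluorescence increase, third minus first read.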

Assay [3] concerns the target DNA repair nuclease/redox regulator APEX1 (Homo sapiens) (UniProt P27695). Put plainly: Confirmation qHTS Assay for Inhibitors of the Human Apurinic/apyrimidinic Endonuclease 1 (APE1) (AID 2572). Further: potency means the concentration at half of the fitted maximal effect; nearly all actives have a fitted effect of over 30% in size. Particulars: purified APE1, fluorogenic abasic-site DNA cleavage. An excerpt:
(§1) The apurinic/apyrimidinic endonuclease APE1 is the primary mammalian enzyme responsible for the removal of abasic (or AP) sites in DNA and functions centrally in the base excision DNA repair (BER) pathway. […] Thus, targeting APE1 could improve the efficacy of current treatment paradigms by promoting selective sensitization or protection of diseased and normal cells, respectively.
Inhibition of APE1 activity was screened by utilizing double-stranded short substrate containing tetrahydrofuran (THF) abasic site labeled with rhodamine-type fluorophore (TAMRA) at the 5'-end and with non-fluorescent Black Hole Quencher-2 (BHQ-2) at the opposing 3'-end. An increase in the fluorescence intensity due to incision of the abasic site by APE1 was used to measure the enzyme activity.
Assay Provider: David M. Wilson, III, National Institute on Aging, NIH
Screening Center PI: Austin, C.P.
Screening Center: NIH Chemical Genomics Center [NCGC]
1. […]
(§2) Three uL of enzyme were dispensed to 1536-well Greiner black solid bottom plates. […] The plates were immediately transferred into ViewLux High-throughput CCD imager (Perkin-Elmer) in order to measure the reaction progress in kinetic mode (three reads every 60 seconds) using 525 nm excitation and 598 nm emission fluorescence protocol. The fluorescence intensity difference between the third and the first time points was used to compute reaction progress.

The target is the same in assay [4]. Put plainly: qHTS FP-Based Assay for Inhibitors of the Human Apurinic/apyrimidinic Endonuclease 1 (APE1) (AID 2573).
Description: as §1
In order to gain insight into the mode of action of confirmed APE1 inhibitors, we implemented a miniaturized fluorescence polarization assay designed to report on compounds which competitively displace ds-DNA substrate. The fluorescence polarization assay has been implemented in 384- and 1536-well format for binding of TAMRA-labeled double-stranded DNA probe not containing a quencher. The binding of protein to DNA is inhibited by ATA, a general inhibitor of APE1 activity.
See also related primary fluorogenic assay (AID 2517). […]
as §2

Assay [5] can be described thus: qHTS for differential inhibitors of proliferation of Plasmodium falciparum line 3D7 (AID 1876). Further: potency means the concentration at half of the fitted maximal effect. The conditions noted are these: P. falciparum 3D7 proliferation inhibition.
Assay [6] is described as follows: qHTS for differential inhibitors of proliferation of Plasmodium falciparum line Dd2 (AID 1882). Further: series mostly up to about 29 µM; nearly all actives have a fitted effect of over 65% in size. Summed up:
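Dd2-infected erythrocytes (0.3% parasitemia, 2.5% hematocrit final) incubated with compound 72 h at 37 C, 5% CO2; lysed with saponin/Triton buffer containing SYBR Green I, incubated overnight in the dark, then read by fluorescence (485/535 nm). Normalized to 0.29 uM artemisinin and DMSO.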

Assay [7] can be described thus: qHTS for differential inhibitors of proliferation of Plasmodium falciparum line W2 (AID 1883).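 Further: potency means the concentration at half of the fitted maximal effect; parasites grown with compound for 72 h before lysis and staining.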 The conditions noted are these: Plasmodium falciparum W2 proliferation inhibition.
For assay [8], the target named is Ferritin light chain (Equus caballus) (UniProt P02791). Put plainly: qHTS Validation Assay for Identification of Novel General Anesthetics (AID 2323). Further: series mostly up to about 77 µM. An excerpt: Source: NIH Chemical Genomics Center [NCGC]
Assay Submitter: Roderic Eckenhoff, University of Pennsylvania
Screening Center PI: Christopher P. Austin, NIH
Probe Development: NIH Chemical Genomics Center [NCGC]
Anesthetic development has remained a largely empirical process. There are growing concerns about the cognitive effects of known general anesthetics and acceleration of the onset of neurodegenerative disease. The compounds' toxicity and multiple specific binding targets in the mammalian brain [4] has made them less attractive as drug leads. In this assay, a GABAergic mimetic model system, apoferritin and a profluorescent 1-aminoanthracene ligand (1-AMA), was used to construct a competitive binding assay for identification of novel general anesthetics. […]
in PBS) in columns 3, 4 as negative control and 1-AMA/apoferritin mixture (10 uM horse-spleen apoferritin in 50% saturated 1-aminoanthracene in PBS) in columns 1, 2, 5-48) was dispensed into 1536-well Greiner black assay plates. […] The plates were incubated for 10 min at room temperature, and then read on an EnVision HTS multilabel reader (Perkin-Elmer, Waltham, MA) (end point read, 3 min/plate) using Fura2 BFP excitation filter (380 nm, bandwidth 10 nm) and fluorescein emission filter (535 nm, bandwidth 25 nm) set. […] Activity was computed as the normalized fluorescence response relative to free 1-AMA and 1-AMA/apoferritin complex values. […]

For assay [9], the target named is ATP-dependent DNA helicase Q1 (Homo sapiens) (UniProt P46063). Put plainly: qHTS Validation Assay for Inhibitors of RecQ-Like Dna Helicase 1 (RECQ1) (AID 2353). Summed up: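 50 nM RECQ1T1 preincubated 15 min with compound in Tris pH 8.0 buffer with MgCl2, DTT, Tween-20 and 2.5 ug/ml poly(dI-dC); started with 200 nM TAMRA/BHQ-2 forked duplex and 2 mM ATP. Unwinding read as fluorescence (525/598 nm), two reads 2 h apart.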

Assay [10] has as its target RecQ-like DNA helicase BLM (Homo sapiens) (UniProt P54132). Put plainly: qHTS Validation Assay for Inhibitors of Bloom's syndrome helicase (BLM) (AID 2364). Summed up: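 50 nM BLM preincubated 15 min at room temperature with compound in pH 8.0 Tris buffer containing 2.5 ug/ml poly(dI-dC); started with 200 nM TAMRA/BHQ-2 forked duplex and 2 mM ATP (final). Unwinding read as TAMRA fluorescence increase, two reads 2 h apart.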

Structures are written as SMILES. Results filed as inconclusive are left out. Some of the results follow. Entries that show only a call come without a potency. The source made the active and inactive calls. Unless noted, the call rests on the fitted dose curve; in most records, active means well fitted curve in the direction sought with a large enough effect; inconclusive means small, poorly fitted or top-dose-only effect, or another doubt; inactive means no such curve, though single readings can be large; an effect the other way counts as inactive or inconclusive.

Chain of ATP-dependent DNA helicase Q1 (Homo sapiens) (P46063 whole entry, looked up): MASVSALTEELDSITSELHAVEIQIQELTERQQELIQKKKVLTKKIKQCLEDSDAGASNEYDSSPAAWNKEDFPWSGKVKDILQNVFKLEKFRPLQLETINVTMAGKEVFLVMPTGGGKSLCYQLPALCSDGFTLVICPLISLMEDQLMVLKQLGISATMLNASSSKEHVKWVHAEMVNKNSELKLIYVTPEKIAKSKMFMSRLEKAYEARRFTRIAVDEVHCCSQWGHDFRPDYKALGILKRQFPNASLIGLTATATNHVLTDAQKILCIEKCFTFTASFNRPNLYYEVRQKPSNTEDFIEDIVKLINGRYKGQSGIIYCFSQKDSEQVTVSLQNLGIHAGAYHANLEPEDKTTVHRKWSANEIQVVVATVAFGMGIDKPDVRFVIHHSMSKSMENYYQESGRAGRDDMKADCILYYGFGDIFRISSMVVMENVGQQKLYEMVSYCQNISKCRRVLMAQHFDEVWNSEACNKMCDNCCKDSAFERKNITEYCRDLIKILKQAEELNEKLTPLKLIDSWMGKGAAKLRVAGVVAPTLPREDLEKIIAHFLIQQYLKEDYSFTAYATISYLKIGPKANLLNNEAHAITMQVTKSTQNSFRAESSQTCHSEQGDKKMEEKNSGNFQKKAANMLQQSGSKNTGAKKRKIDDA
Chain of RecQ-like DNA helicase BLM (Homo sapiens) (P54132 whole entry, looked up): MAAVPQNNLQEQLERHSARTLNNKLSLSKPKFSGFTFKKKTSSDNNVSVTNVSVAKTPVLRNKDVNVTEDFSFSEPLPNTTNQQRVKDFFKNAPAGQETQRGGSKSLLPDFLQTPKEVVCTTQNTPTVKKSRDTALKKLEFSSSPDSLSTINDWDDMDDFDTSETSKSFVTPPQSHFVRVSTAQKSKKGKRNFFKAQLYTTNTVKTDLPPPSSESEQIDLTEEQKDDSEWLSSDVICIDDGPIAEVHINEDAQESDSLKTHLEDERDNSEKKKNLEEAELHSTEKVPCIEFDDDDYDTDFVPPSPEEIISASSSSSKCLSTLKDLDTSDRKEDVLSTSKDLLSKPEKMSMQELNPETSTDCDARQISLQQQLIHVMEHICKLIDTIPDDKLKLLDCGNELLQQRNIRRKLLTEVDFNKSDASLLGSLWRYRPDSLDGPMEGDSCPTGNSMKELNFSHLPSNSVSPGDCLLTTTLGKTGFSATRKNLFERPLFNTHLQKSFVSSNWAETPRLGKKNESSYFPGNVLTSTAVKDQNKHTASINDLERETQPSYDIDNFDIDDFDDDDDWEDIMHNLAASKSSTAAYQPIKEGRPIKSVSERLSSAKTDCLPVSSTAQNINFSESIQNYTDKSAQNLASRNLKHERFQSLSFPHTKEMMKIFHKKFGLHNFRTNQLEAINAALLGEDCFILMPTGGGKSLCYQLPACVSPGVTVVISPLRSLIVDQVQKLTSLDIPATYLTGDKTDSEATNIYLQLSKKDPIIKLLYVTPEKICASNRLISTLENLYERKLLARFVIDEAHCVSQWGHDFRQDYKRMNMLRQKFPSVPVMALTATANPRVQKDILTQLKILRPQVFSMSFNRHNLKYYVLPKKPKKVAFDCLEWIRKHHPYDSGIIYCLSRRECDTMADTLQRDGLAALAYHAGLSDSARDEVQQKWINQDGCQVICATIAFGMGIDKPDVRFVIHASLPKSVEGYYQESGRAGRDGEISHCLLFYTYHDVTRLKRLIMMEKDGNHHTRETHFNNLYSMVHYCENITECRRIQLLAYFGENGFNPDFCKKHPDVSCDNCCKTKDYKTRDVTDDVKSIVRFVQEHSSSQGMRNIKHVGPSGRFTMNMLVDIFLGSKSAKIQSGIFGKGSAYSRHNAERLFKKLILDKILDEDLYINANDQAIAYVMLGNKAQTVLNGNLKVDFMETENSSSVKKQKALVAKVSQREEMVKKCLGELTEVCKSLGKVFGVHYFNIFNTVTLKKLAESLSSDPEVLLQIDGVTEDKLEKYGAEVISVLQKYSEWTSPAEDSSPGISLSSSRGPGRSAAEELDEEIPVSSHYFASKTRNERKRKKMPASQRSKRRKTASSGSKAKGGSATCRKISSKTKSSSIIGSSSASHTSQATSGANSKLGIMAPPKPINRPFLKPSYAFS
Chain of DNA repair nuclease/redox regulator APEX1 (Homo sapiens) (P27695 whole entry, looked up): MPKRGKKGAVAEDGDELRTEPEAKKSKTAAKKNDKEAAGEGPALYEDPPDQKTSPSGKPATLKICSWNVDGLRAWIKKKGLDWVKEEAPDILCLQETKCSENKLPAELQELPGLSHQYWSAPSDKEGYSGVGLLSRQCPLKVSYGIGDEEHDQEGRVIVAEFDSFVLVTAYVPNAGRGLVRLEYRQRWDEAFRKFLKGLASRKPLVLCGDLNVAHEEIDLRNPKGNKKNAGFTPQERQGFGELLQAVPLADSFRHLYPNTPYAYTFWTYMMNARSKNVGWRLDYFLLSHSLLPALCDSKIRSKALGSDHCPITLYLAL
Chain of Ferritin light chain (Equus caballus) (P02791 2-175 limits assumed): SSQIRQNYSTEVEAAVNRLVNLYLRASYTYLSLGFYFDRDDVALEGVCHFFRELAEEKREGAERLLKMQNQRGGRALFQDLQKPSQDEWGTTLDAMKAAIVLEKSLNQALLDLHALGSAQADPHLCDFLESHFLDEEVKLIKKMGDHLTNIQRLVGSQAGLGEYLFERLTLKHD

`CCCCC/C=C\C/C=C\CCCCCCCC(=O)O`: the call in assay [1] was inactive.

With `CC(O)CO` (centres undefined), the outcome in [1] was inactive.

As to `CC1=C2[C@@H]([C@H](C)CC[C@H]2/C=C(\C)C(=O)O)[C@H](O)C1`, the compound was classed as inactive in assay [1].

For `CCCCCCCC/C=C\CCCCCCCC(=O)O`, in assay [1], the compound was classed as inactive.

As to `Nc1ccn([C@H]2CS[C@@H](CO)O2)c(=O)n1`, the outcome in assay [1] was inactive.

In the case of `Oc1cc(O)c2c(c1)OC(c1ccc(O)c(O)c1)C(O)C2` (centres undefined), the outcome in assay [2] and in assay [4] was inactive. Besides, the Potency in assay [3] was 2.51 µM (active).

`CC[N+](C)(C)Cc1ccccc1Br`: the Potency in assay [5] is 14.1 µM (active); in assay [7] it was 11.2 µM (active). Besides, the outcome in [6], in assay [8], in assay [9] and in [10] was inactive.

Regarding `CCOC(C)=O`, in assay [1], the call was inactive.

As for `CC1=C(/C=C/C(C)=C/C=C/C(C)=C/CO)C(C)(C)CCC1`, the compound was called inactive in assay [1].

As for `CCCCCCCC(=O)O`, the result in assay [1] was inactive.

With `CN1Cc2c(N)cccc2C(c2ccccc2)C1` (centres undefined), the result in assay [8], in assay [9] and in [10] was inactive.

For `IC(I)I`, the compound was called inactive in [1].

As to `O=S(=O)(O)O`, in assay [1], the result was inactive.

Turning to `CC(C)=O`, the compound was called inactive in [1].

Consider `Cc1ccccc1`, for which, in assay [1], the call was inactive.
